Assay results as given in PubChem BioAssay.
Activity calls are given as the source filed them.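 Rule for the calls: active = mean inhibition over 43.08%, the solvent-only control mean plus 3 SD; inactive = the rest.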

Target: Nuclear receptor coactivator 3 (Homo sapiens) (UniProt Q9Y6Q9)
Test: SRC3 coactivator transcriptional activity inhibitors, confirmation, cell-based, luminescence, quadruplicate (AID 588792);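 note: 0% = DMSO treated cells and 100% = gossypol at 36 µM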
Settings: HEK293 GAL4-SRC3 luciferase reporter, at 3.6 µM, stronger effect = higher value

Chain of Nuclear receptor coactivator 3 (Homo sapiens) (Q9Y6Q9 whole entry, looked up): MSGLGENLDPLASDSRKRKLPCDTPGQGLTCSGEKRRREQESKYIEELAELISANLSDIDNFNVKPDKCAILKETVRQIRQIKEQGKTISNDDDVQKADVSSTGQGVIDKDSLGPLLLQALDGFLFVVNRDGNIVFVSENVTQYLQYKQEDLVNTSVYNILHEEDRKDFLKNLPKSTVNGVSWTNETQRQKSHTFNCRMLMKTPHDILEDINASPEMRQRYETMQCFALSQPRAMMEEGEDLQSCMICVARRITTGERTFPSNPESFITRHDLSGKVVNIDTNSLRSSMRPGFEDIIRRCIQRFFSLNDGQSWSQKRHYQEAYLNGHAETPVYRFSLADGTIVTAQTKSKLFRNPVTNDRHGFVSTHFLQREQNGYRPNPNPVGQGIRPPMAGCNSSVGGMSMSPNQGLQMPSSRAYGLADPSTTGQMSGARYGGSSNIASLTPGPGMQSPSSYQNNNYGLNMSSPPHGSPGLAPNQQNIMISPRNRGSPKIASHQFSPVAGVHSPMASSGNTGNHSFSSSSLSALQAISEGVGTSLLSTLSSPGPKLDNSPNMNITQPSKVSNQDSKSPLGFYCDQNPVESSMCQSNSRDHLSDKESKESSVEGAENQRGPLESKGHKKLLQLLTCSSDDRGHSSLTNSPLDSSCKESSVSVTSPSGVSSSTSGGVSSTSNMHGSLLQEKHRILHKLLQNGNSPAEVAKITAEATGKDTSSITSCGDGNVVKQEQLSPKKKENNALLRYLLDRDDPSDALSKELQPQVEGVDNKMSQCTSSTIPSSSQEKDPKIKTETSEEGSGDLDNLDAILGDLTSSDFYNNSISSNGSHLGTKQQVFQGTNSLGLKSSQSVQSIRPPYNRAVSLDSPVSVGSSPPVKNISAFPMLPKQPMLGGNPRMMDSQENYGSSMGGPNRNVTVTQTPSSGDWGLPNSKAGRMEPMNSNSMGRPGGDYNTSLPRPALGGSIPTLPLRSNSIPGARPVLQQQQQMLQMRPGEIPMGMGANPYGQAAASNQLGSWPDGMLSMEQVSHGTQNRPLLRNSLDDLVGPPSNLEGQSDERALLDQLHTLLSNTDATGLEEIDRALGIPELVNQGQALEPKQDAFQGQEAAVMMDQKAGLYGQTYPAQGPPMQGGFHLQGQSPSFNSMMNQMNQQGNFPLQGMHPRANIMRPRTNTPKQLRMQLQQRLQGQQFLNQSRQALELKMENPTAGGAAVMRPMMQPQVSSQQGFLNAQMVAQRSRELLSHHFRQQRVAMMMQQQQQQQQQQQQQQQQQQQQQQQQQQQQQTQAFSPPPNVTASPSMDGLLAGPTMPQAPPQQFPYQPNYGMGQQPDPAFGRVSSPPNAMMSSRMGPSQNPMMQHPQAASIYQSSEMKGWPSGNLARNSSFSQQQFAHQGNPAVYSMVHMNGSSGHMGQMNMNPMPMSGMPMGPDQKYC

inhibition, inactive:
CCOC(=O)c1cccc(NC(=O)CSc2nc3cccnc3n2C)c1 9.81%
O=c1cc(CNc2cc(C(F)(F)F)cc(C(F)(F)F)c2)nc2sccn12 4.27%
COc1cc(OC)cc(-c2nn[nH]n2)c1 -10.5%
CCc1ccc(CN(C)C(=O)c2cc(COc3cccc4cnccc34)on2)cc1 18.4%
O=C(CN1C(=O)c2ccccc2S1(=O)=O)c1ccc(F)cc1 -13.1%
CCN(c1ccccc1)S(=O)(=O)c1ccc(C(=O)Nc2nnc(-c3ccco3)o2)cc1 8.7%
C#CCOCCOCCOCCNc1nc(N2CCN(C(=O)Cn3cc(CCCN=C(N)N)nn3)CC2)nc(N2CCN(C(=O)[C@H](C)n3cc(CCCN=C(N)N)nn3)CC2)n1 3.42%
CCOC(=O)c1c(-c2ccccc2)nnn1-c1nc(OCC)nc(N2CCCCC2)n1 -15.5%
Cc1cccc(Nc2nc(N)c([N+](=O)[O-])c(N3CC(C)CC(C)C3)n2)c1 (centres undefined) 3.08%
COc1cc(C=CC(=O)c2ccccc2)cc(OC)c1OC 28.4%
COc1cccc(/C=N/NC(=O)C(C)n2nc(C)c([N+](=O)[O-])c2C)c1O (centres undefined) 10.2%
COc1cc(/C=C/c2cc(C(F)(F)F)[nH]c(=O)n2)cc(OC)c1OC 16.9%
CCC1C(=O)NCCN1C(=O)c1ccc2nc(Cc3ccc(OC)cc3)oc2c1 (centres undefined) -2.02%
CCN(CC(=O)Nc1ccccc1C(F)(F)F)C(=O)c1ccc(N2C(=O)CCC2=O)cc1 -1.4%
